An excerpt weighted towards active compounds, which were near 0.43% of everything screened.
GLA inh pH 4.5: qHTS Assay for Inhibitors of Human alpha-Galactosidase at pH 4.5. AID 1467, 2008. purified enzyme, 4-MU-alpha-Gal fluorescence, pH 4.5. 230,000 tested, under 10 active. Alpha-galactosidase A (Homo sapiens), P06280. activity change, negative = inhibition, % at 105 µM;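 also: 0% = full activity with enzyme and -100% = basal without enzyme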
Target sequence (P06280 whole entry, looked up): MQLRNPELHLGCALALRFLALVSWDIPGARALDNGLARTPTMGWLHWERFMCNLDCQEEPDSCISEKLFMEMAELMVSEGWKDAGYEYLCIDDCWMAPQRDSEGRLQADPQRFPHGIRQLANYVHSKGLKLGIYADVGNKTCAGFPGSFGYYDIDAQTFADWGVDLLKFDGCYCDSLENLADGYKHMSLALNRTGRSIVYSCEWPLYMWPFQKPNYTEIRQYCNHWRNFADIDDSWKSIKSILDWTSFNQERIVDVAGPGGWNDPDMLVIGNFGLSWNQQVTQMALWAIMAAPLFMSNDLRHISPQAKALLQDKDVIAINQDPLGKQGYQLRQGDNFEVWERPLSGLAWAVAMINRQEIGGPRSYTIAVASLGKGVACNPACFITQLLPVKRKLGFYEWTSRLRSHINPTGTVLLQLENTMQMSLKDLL
GLA spleen mod: qHTS Assay for Inhibitors and Activators of Human alpha-Galactosidase From Spleen Homogenate; hit rate 0.008% among 240,000; Potency, µM (top dose mostly 80 µM), for the others: at the top dose activity change, negative = inhibition, hits mostly inhibitors; AID 2107, 2009; human spleen homogenate, 4MU-alpha-Gal fluorescence, 40 min;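 also: potency is read from the fitted curve at half-maximal effect; 0% = enzyme with vehicle and -100% = no enzyme basal signal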
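qHTS titration in buffer at pH 5.0. Alpha-galactosidase activity in spleen homogenate was measured via 4-methylumbelliferone release from 1 mM fluorogenic substrate after 40 min at 37C and a pH 10 stop. AC50 came from Hill fits of control-normalized data.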
GAA spleen mod: qHTS Assay for Inhibitors and Activators of Human alpha-Glucosidase From Spleen Homogenate | Lysosomal alpha-glucosidase (Homo sapiens), P10253 | human spleen homogenate, 4-MU-alpha-glucoside fluorescence | Potency, µM (series often up to 79.9 µM), for inactives: at the top dose activity change, negative = inhibition, actives largely listed as inhibitors | hit rate 0.006% among 240,000 | AID 2112, 2009;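 also: potency is read from the fitted curve at half-maximal effect; 0% = enzyme with vehicle and -100% = no enzyme basal signal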
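Enzyme source: human spleen homogenate, 1 ug/well. Buffer 50 mM citric acid/K phosphate pH 5.0, 0.01% Tween-20. 4-MU-alpha-glucoside 1 mM; 37 C x 40 min; NaOH/glycine stop; fluorescence.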
GAA glycogen: qHTS Assay for Inhibitors and Activators of Human alpha-Glucosidase Cleavage of Glycogen; Potency, µM (highest dose often 76.4 µM), without a hit: at the top dose activity change, negative = inhibition, most hits filed as inhibitors; recombinant GAA, glycogen substrate, Amplex Red glucose oxidase fluorescence; Lysosomal alpha-glucosidase (Homo sapiens), P10253; hit rate 0.38% among 300,000;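 also: potency is read from the fitted curve at half-maximal effect; 0% = full enzyme reaction and -100% = no-enzyme basal signal; the screen sought inhibitors and activators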
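Natural-substrate format: glycogen cleavage by 4 nM human enzyme, glucose read by Amplex Red coupling (Ex 573, Em 610 nm). Normalized to enzyme and no-enzyme controls.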
GAA inh: qHTS Assay for Inhibitors of Human alpha-Glucosidase as a Potential Chaperone Treatment of Pompe Disease; Potency, µM (series often up to 76.9 µM), for the others: top-dose activity change, negative = inhibition, usual class: inhibitors; AID 1466, 2008; Lysosomal alpha-glucosidase (Homo sapiens), P10253; hit rate 0.005% among 200,000; purified human GAA, 4-MU-alpha-glucoside fluorescence;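 also: potency is read from the fitted curve at half-maximal effect; plate controls were uninhibited enzyme wells for no effect and no-enzyme background for full effect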
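Endpoint fluorogenic read: 20 min room-temperature reaction of 4 nM human alpha-glucosidase with 400 uM 4-methylumbelliferyl-alpha-D-pyranoside, pH 5.0, quenched with 1M NaOH/1M glycine pH 10. AC50 from Hill modeling.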
N370S GC: qHTS Assay for Inhibitors and Activators of N370S glucocerebrosidase as a Potential Chaperone Treatment of Gaucher Disease | AID 2101, 2009 | Potency, µM (titrated, usually from 59.4 µM), without a hit: at the top dose activity change, negative = inhibition, most hits filed as inhibitors | N370S GC spleen homogenate, 4MU-glucoside fluorescence | hit rate 0.092% among 330,000;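 also: potency is read from the fitted curve at half-maximal effect; 0% = full enzyme activity and -100% = no enzyme basal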
* = called active by the depositor; ! = not confirmed by another sample; [ ] = dose if it differs, or a comment. Calls follow the shape of the dose curve; as a rule, active = well fitted curve in the direction sought with a large enough effect; inconclusive = small, poorly fitted or top-dose-only effect, or another doubt; inactive = no such curve, though single readings can be large; an effect the other way counts as inactive or inconclusive.

How did COc1cc(/C=N/Nc2ccc(Cl)c(C(=O)O)c2)ccc1OC(=O)c1ccccc1F do in these assays?
GAA glycogen: 5.6µM*; N370S GC: -3%

Results for CC(C)(C)C(=O)OCCNc1nc(-c2ccccc2)nc2ccccc12 ?
GLA inh pH 4.5: -4; GLA spleen mod: -9%; GAA spleen mod: 3%; GAA glycogen: -1%; GAA inh: -11%; N370S GC: 0.89µM*

How did CCOc1cc(CNCCc2ccc(S(N)(=O)=O)cc2)ccc1OCc1ccccc1 do in these assays?
GLA inh pH 4.5: -3; GLA spleen mod: -12%; GAA spleen mod: -1%; GAA glycogen: 2%; GAA inh: inconclusive; N370S GC: 6.3µM*

Results for O=C1Nc2ccccc2/C1=N\N=C\c1ccc(O)c(O)c1 ?
GLA inh pH 4.5: 0; GLA spleen mod: 2%; GAA spleen mod: -14%; GAA glycogen: 6.3µM*; GAA inh: -14%; N370S GC: -1%

Results for CCC/C=C(\CCC)C(NC(=O)c1ccccc1)c1ccccc1 (configuration not stated) ?
GLA inh pH 4.5: 3; GLA spleen mod: 2%; GAA spleen mod: -4%; N370S GC: 26%

What do the screens show for `Clc1cccc(Cl)c1/C=N\Nc1nccs1`?
GLA inh pH 4.5: 6; GLA spleen mod: -2%; GAA spleen mod: -5%; GAA glycogen: 28µM*; GAA inh: -4%; N370S GC: 22%

What do the screens show for `COc1ccc(O)c(-c2cc(-c3cccs3)[nH]n2)c1`?
GLA inh pH 4.5: -1; GLA spleen mod: 6%; GAA spleen mod: 2%; GAA glycogen: 40µM*; GAA inh: -10%; N370S GC: -24%[2.35 µM]

Results for COc1ccc(-c2nc3c(c4c2C[C@H](c2ccccc2)OC4)CN(C(=O)N[C@@H](C)c2ccccc2)CC3)c(C)c1 ?
GLA inh pH 4.5: -2; GLA spleen mod: 2%[17.5 µM]; GAA spleen mod: 1%[17.4 µM]; N370S GC: 4%[12.8 µM]

How did Oc1ccc(/C=N\Nc2cc(N3CCOCC3)nc(N3CCOCC3)n2)c(O)c1 do in these assays?
GLA inh pH 4.5: -4; GLA spleen mod: 3%; GAA spleen mod: -2%; GAA glycogen: 10µM*; GAA inh: -11%; N370S GC: -11%

What do the screens show for `CNC(=O)CN1C(=O)c2cccc3cccc1c23`?
GLA inh pH 4.5: -1; GLA spleen mod: -11%; GAA spleen mod: -13%; GAA glycogen: 6%; GAA inh: -1%; N370S GC: 3%

How did C/C1=C\[C@@H](O)C(C(C)C)C(OC(=O)c2ccc(O)cc2)C/C(C)=C/CC1 (some centres not stated) do in these assays?
GLA spleen mod: -9%; GAA spleen mod: 5%; N370S GC: -13%

Results for COc1cc(C(=O)NNc2nc3cc4c(cc3s2)OCO4)cc(OC)c1OC ?
GLA inh pH 4.5: 1; GLA spleen mod: -2%; GAA spleen mod: 1%; GAA glycogen: 25µM*; GAA inh: -5%[15.4 µM]; N370S GC: 3%

How did O=C(N/N=C/C1CC=CCC1)c1cc(Br)ccc1O (configuration not stated) do in these assays?
GLA inh pH 4.5: -4; GLA spleen mod: -3%; GAA spleen mod: -5%; GAA glycogen: inconclusive; GAA inh: 4%; N370S GC: -3%

Results for Brc1ccc(C=Nc2ccc(Nc3ccccc3)cc2)s1 ?
GLA inh pH 4.5: 19; GLA spleen mod: 1%; GAA spleen mod: -11%; GAA glycogen: 8.9µM*; GAA inh: 2%; N370S GC: -4%

How did C/C(=N\Nc1ccc(C(=O)O)cc1)c1ccc2c(c1)Nc1ccccc1S2 do in these assays?
GLA inh pH 4.5: -10; GLA spleen mod: -10%; GAA spleen mod: 3%; GAA glycogen: 11µM*; N370S GC: -8%

Results for CCCCCCCC/C=C\CCCCCCCCOC[C@H](COP(=O)([O-])OCC[N+](C)(C)C)OC(C)=O ?
GLA inh pH 4.5: -15; GLA spleen mod: 10%; GAA spleen mod: -5%; N370S GC: 9%

What do the screens show for `CCN(C(=O)CN1CCC(C)CC1)c1c(N)n(Cc2ccccc2)c(=O)[nH]c1=O`?
N370S GC: 0%

What do the screens show for `O=C(c1ccc2c(c1)N(Cc1ccc(Cl)cc1)C(=O)c1ccccc1S2=O)N1CCN(c2ccccc2F)CC1` (configuration not stated)?
GAA glycogen: -8%[76.3 µM]

Results for CCOC(=O)c1ccc(Nc2nc(C)cc(C)n2)cc1 ?
GAA glycogen: -7%; N370S GC: 0%

What do the screens show for `Cc1cc(NC(=O)CCS(=O)(=O)c2ccc3c(c2)NC(=O)C(C)S3)ccc1Br` (configuration not stated)?
N370S GC: 8.9µM*

What do the screens show for `COc1ccc2[nH]cc(CCNc3nc(-c4ccoc4)nc4ccccc34)c2c1`?
GLA inh pH 4.5: -10; GLA spleen mod: 1%; GAA spleen mod: -12%; N370S GC: 16µM*

How did O=C1OC(N2C(=O)CC[C@H]2C(=O)Nc2ccc(F)c(F)c2)c2ccccc21 (some centres not stated) do in these assays?
GAA glycogen: -23%[76.3 µM]; N370S GC: 2%

How did CCOC(=O)c1cccc(NC(=O)C2=C(C)C(=O)OC23CCCCC3)c1 do in these assays?
GAA glycogen: -5%[76.3 µM]

Results for Cc1ccc(N(Cc2cccs2)C(=O)c2ccccc2[N+](=O)[O-])cc1 ?
GAA glycogen: 8%[76.3 µM]

What do the screens show for `C#CCOCCOCCOCCNc1nc(N2CCN(C(=O)CCCCCCCCCCNC(=O)[C@@H](CCC(=O)O)n3cc(CCCCCN)nn3)CC2)nc(N2CCN(C(=O)CCCCCCCCCCNC(=O)[C@H](CO)n3cc(CCCCCN)nn3)CC2)n1`?
N370S GC: -23%

What do the screens show for `Cc1cc2c(c(=O)o1)[C@H](O)[C@H]1O[C@@H]1C2=O`?
GLA spleen mod: -13%[17.5 µM]; GAA spleen mod: 2%[17.4 µM]; N370S GC: -20%[12.8 µM]

Results for CCOC(=O)CN=C1CC(C)(C)CC2=C1Sc1ncnc(N(C)C)c1N2 ?
GLA inh pH 4.5: 0; GLA spleen mod: 6%; GAA spleen mod: -1%; GAA glycogen: 28µM*; GAA inh: 0%; N370S GC: -4%

Results for C(=Nc1ccc(Nc2ccccc2)cc1)c1ccc2ccccc2c1 ?
GLA inh pH 4.5: -1; GLA spleen mod: -9%; GAA spleen mod: -3%; GAA glycogen: 18µM*; GAA inh: -5%; N370S GC: -6%
